The list is not random: actives were taken first. Their share in the collection is about 4.3%.
HGIII-sPLA2 inh: Inhibits HGIII-sPLA2 liposome hydrolysis, primary screen. 370,000 tested, 0.56% active. inhibition, % at 12.2 µM. Q9NZ20. QFRET BODIPY PC-A2 liposome hydrolysis, fluorescence;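 active = inhibition above mean plus 3 SD of compounds lying within the high and low control bounds, cut at about 19% in these data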;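 also: 0% = median of test compound wells and 100% = no enzyme DMSO wells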
FAS TE block: blocks the thioesterase domain of human fatty acid synthase; P49327; recombinant FAS-TE, OMFH fluorogenic substrate, fluorescence endpoint; inhibition, % at 15 µM; 360,000 tested, 0.67% active;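 active = compounds whose normalised, plate-corrected inhibition of enzyme fluorescence in the single-dose primary screen is 50% or more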;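 also: 0% = DMSO with enzyme and 100% = substrate without enzyme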
NR3A LBD binder: modulators (binders) of human NR3A ligand-binding domain; NR3A LBD differential scanning fluorimetry, Tm shift; 0% = protein alone, 100% = glycine-bound protein; 340,000 tested, 2.5% active; Tm shift relative to glycine control, % at 25 µM;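 active = melting temperature shift of at least 10% of the positive control shift, at one fixed dose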
ADAM10 inh: inhibits human ADAM10; inhibition, % at 7 µM; AID 720582; O14672; recombinant ADAM10, EDANS/DABCYL FRET peptide cleavage, 3 h; 370,000 tested, 0.62% active;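 active = inhibition above a per-campaign cutoff equal to the mean of compounds falling between control-based bounds plus 3 SD, cut at about 20% in these data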;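 also: 0% = DMSO wells while the 100% control is not disclosed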
Target sequence (O14672 214-748 limits assumed): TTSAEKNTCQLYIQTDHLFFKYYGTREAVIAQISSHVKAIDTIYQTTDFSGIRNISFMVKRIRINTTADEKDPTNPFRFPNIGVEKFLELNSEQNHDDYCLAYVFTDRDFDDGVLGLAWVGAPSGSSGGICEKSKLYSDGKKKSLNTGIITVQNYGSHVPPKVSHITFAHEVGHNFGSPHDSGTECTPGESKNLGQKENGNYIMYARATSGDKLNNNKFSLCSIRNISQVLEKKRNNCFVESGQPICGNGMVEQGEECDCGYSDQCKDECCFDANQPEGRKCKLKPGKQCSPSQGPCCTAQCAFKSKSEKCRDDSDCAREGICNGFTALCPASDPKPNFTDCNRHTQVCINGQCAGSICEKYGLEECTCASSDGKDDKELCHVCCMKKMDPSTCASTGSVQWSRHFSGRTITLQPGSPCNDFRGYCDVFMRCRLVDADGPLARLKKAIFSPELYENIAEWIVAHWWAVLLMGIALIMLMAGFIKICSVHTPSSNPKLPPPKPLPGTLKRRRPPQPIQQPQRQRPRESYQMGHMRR
ADAM17 inh: ADAM17 inhibition, QFRET primary screen | P78536 | 370,000 tested, 0.83% active | recombinant ADAM17, EDANS/DABCYL FRET peptide cleavage | AID 720648 | inhibition, % at 6.95 µM;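 active = inhibition above the mean of compounds lying between control limits plus 3 SD, set per campaign, cut at about 8.5% in these data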;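 also: 0% = DMSO-only wells as the low control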
* hit, by the source's call; i = inactive; · = no result given.

SMILES	HGIII-sPLA2 inh	FAS TE block	NR3A LBD binder	ADAM10 inh	ADAM17 inh
CCOC(=O)NC(=O)/C(N=Nc1cc(C)cc(C)c1)=C(\C)O	-0.8	-1.0	1.3	-0.9	-0.5
CCc1ccc(OC(C)C(=O)Nc2ccccc2C(=O)N2CCOCC2)cc1 (configuration not stated)	-5.4	-1.1	6.7	15.0	0.2
COc1ccc(-c2csc3ncnc(N4CCN(S(=O)(=O)c5cccc(Br)c5)CC4)c23)cc1	-7.0	36.1	-0.4	2.6	1.6
O=S1(=O)c2c(cccc2N2CCC[C@H]2CO)O[C@@H]2CCN1C2	0.3	·	·	0.4	-1.9
CCOc1ccc(NC(=O)CC2C(=O)N(C)C(=S)N2Cc2ccco2)cc1 (configuration not stated)	-4.3	-5.9	17.4*	1.2	-2.7
COc1cc(/C=C2/SC(=S)NC2=O)ccc1OS(=O)(=O)c1ccc(C)cc1	·	57.0*	5.8	·	·
CC(C)(C)NC(=O)C(c1ccc(-c2ccccc2)cc1)N(C[C@H]1CC[C@@H]([C@@H]2CC[C@H](CO)O2)O1)C(=O)c1ccc(-c2ccccc2)cc1 (some centres not stated)	·	29.7	29.9*	·	·
C=CCNC(=O)c1ccc(-c2nc(-c3ccc(Cl)c(Cl)c3)cs2)cc1	1.3	0.5	31.5*	10.9	1.4
CCc1cccc(CC)c1NC(=O)COC(=O)Cc1ccsc1	5.1	-8.1	-2.5	2.5	-3.7
CC(=O)c1cc2c(cc1NC(=O)CN1Cc3ccccc3C1=O)OCO2	2.9	-3.4	12.5*	-17.1	-1.9
CCOc1ccc(NC(=O)COC(=O)CCCc2c[nH]c3ccccc23)cc1	-90.2	14.5	27.6*	8.7	6.7
CC(=O)Nc1cccc(NC(=O)Nc2ccc(C)c(Cl)c2)c1	-13.1	3.6	35.9*	12.1	5.6
COc1ccccc1NC(=O)OCCN1CCCC12CCC(c1ccccc1)CC2 (configuration not stated)	-0.9	·	·	-6.4	-2.5
Cc1ccc(NS(=O)(=O)c2ccc(NC(=O)c3cccs3)cc2)c(C)c1	-37.3	14.7	29.3*	10.9	6.8
O=C(CSc1nc(-c2ccccc2)nn1C(=O)c1ccccc1)Nc1cccc([N+](=O)[O-])c1	-24.8	5.9	13.3*	3.5	2.0
Cc1ccccc1Cn1cc(CN2[C@H](CC(C)C)COc3cc(Br)ccc3S2(=O)=O)nn1	-0.3	·	·	-18.6	-9.1
N#Cc1ccccc1S(=O)(=O)N1CCN(c2nc(-c3ccccc3)nc3ccccc23)CC1	0.1	25.7	·	7.5	0.3
Cc1ccccc1-c1ccc2c(c1)[C@@H]1C[C@H]3[C@@H](CN1CC2)[C@H](C)OC(c1ccccc1)N3C (some centres not stated)	-2.3	·	·	-72.3	-16.8
CSc1ccc(C(=O)NCC2CCN(C(=O)C(=O)c3cc4ccccc4o3)CC2)cc1	11.3	·	·	-7.8	1.4
O=C(NCCc1ccc(C(F)(F)F)cc1)C1CCC(=O)N(CCc2cccc(F)c2)C1 (configuration not stated)	-5.7	1.9	14.4*	2.4	-0.1
C[C@H](O)[C@@H]1CN2CCc3c([nH]c4c(-c5ccc6c(c5)OCO6)cccc34)[C@@H]2C[C@@H]1N(C)C(=O)Nc1ccccc1	-8.3	·	·	-7.1	-1.6
Cc1ccccc1Nc1nc(N)c2ccccc2n1	2.1	-5.3	6.1	-3.6	-2.4
Cc1cccc(-c2nc(Nc3ccc(N4CCOCC4)cc3)c3ccccc3n2)c1	4.5	27.6	7.1	9.1	4.6
COc1ccc(-c2nc3ccc([N+](=O)[O-])cc3[nH]2)cc1	5.8	15.6	28.6*	3.1	3.1
Cc1[nH]c2ccccc2c1/C=N/NC(=O)c1ccccc1	12.1	-0.4	-4.0	0.0	-6.4
SMILES	HGIII-sPLA2 inh	FAS TE block	NR3A LBD binder	ADAM10 inh	ADAM17 inh
COc1ccc(/C=C/C(=O)Nc2ccc(S(=O)(=O)N3CCOCC3)cc2)c(OC)c1	-21.4	13.4	25.0*	-136.5	-179.3
CC(C)CN1C(=O)[C@]2(CC(=O)N(C)C2c2ccccc2)c2cc(-n3cc(CCc4ccccc4)nn3)ccc21 (some centres not stated)	0.8	·	·	-6.4	-2.5
CC(C)c1[nH]nc2c1C(c1ccccc1)N(Cc1ccccc1)C2=O (configuration not stated)	-8.1	·	·	-17.2	-5.7
CS(=O)(=O)N[C@@H]1C[C@@H]2O[C@H](CO)CC[C@@H]2O[C@@H]1CCc1ccc(/C=C/c2ccccc2)cc1	-40.1	·	·	-0.4	0.1
CCCc1nc2ccccc2c(C(=O)OCC(=O)NC2CC2)c1CC	-0.8	0.6	0.2	-3.0	-0.6
Clc1ccc([C@H]2OC[C@@]3(CNC4CCCCC4)CS[C@H](c4ccc(Cl)cc4)N23)cc1	7.0	·	·	9.6	1.6
COc1ccc(NS(=O)(=O)c2ccc(N3CCCC3)c(NC(=S)Nc3ccc(SC(F)F)cc3)c2)cc1	3.5	27.0	11.8*	9.2	4.3
O=C1CSc2ccc(C(=O)N3CCCC(C(=O)N4CCN(c5ccc(F)cc5)CC4)C3)cc2N1 (configuration not stated)	0.9	·	·	-12.1	4.2
CCOc1ccc2nc(SCC(=O)c3ccc(O)cc3O)sc2c1	-25.3	-1.0	16.5*	0.5	-5.0
CC(=O)Nc1c(-c2ccc(F)cc2)nc2ncccn12	17.8	·	·	i	-304.4
Cc1ccc(NC(=O)CN2C(=O)NC(Cc3ccccc3)C2=O)cc1Cl (configuration not stated)	-5.3	13.2	15.0*	-5.3	-4.1
COc1ccc(NC(=O)Cn2nnc(-c3ccccc3)c2COc2ccc(C(C)=O)cc2)cn1	-12.6	5.8	·	-0.7	-1.0
Cc1cc2c(cc1C)CSC(c1ccccc1O)SC2	-16.0	23.3	11.6*	19.5	7.5
COc1cc(C(=O)NC2CCCCN(Cc3ccc(Cl)cc3)C2=O)cc(OC)c1OC (configuration not stated)	4.8	·	·	-6.2	-5.9
O=C(/C=C/c1ccccc1Cl)Nc1ccccc1	-2.5	14.9	20.1*	13.1	2.4
O=C(NN1CCOCC1)c1cc(-c2ccc(Br)cc2)nc2ccccc12	-0.3	-0.5	-3.0	-2.6	-2.2
N#CCC(=O)Nc1ccc(C(=O)NCCc2c[nH]c3ccccc23)cc1	-49.3	-0.5	18.4*	-3.5	-1.1
NS(=O)(=O)c1ccc(CCNc2ncnc3sccc23)cc1	-2.3	-7.8	18.9*	-10.2	-7.2
COc1ccc(C=C2SC(=S)NC2=O)cc1	-6.7	8.8	-0.6	-6.8	3.7
O=C(O)CCN1C(=O)/C(=C\c2cccc(Oc3ccccc3)c2)SC1=S	-21.4	-12.5	13.6*	-0.9	-1.0
CCOC(=O)[C@]12CCCCC/C=C\1N(CCc1ccc(Cl)cc1)C(=O)[C@H]2CC(=O)N1CCCC1	-7.6	·	·	2.5	2.1
Cc1[nH]c2ccccc2c1N=Nc1cc(C(=O)O)cc(C(=O)O)c1	3.3	-4.9	-0.4	-2.5	0.6
CCN1C(=O)C(CC(=O)Nc2ccc(OC)cc2)N(Cc2ccc(OC)c(OC)c2)C1=S (configuration not stated)	-50.2	-0.9	4.6	0.0	5.7
COc1ccc(C(C)c2cn(C)c3ccccc23)cc1 (configuration not stated)	10.8	·	·	-20.4	-3.0
O=C(NCc1cc(C(F)(F)F)cc(C(F)(F)F)c1)C1CC(c2c(Cl)cccc2Cl)=NO1 (configuration not stated)	1.2	17.0	-3.2	18.8	3.9
Cc1ccc(-n2nc3ccc(NC(=O)c4cccc([N+](=O)[O-])c4C)cc3n2)cc1	2.0	5.0	17.1*	-32.6	-8.1
CN1C(=O)C(CC(=O)Nc2ccc(Cl)cc2)N(Cc2ccco2)C1=S (configuration not stated)	-27.9	37.3	5.0	-1.8	-0.4
